Measurements from PubChem BioAssay (NCI).
About 79,000 compounds went through this panel and 15% of them were active in at least one assay; those are over-represented in the sample as a whole. Active and inactive are the calls of the source. No stated cut-off is given here; in the data, active means growth inhibition above about 70%; inactive means the rest.

Assay: NCI Yeast Anticancer Drug Screen. Data for the sgs1 strain (AID 173);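 further: 0% = growth of vehicle-only control cultures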
Details: S. cerevisiae sgs1 mutant, at 33.0 µM, stronger effect = higher value
Method in brief: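 Read-out: yeast growth inhibition relative to vehicle controls, following compound exposure of a strain with a defined DNA repair/cell cycle alteration.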

Question: With CC(CN(C)C)C(=O)/C=C/c1ccc(Cl)c(Cl)c1 (configuration not stated) as the compound, how does the growth inhibition read?
Answer: 84% (active)

Question: With NC(=S)N1N=C2c3ccccc3CC[C@H]2[C@@H]1c1ccc(Cl)cc1 as the compound, how does the growth inhibition read?
Answer: 67% (inactive)

Question: With C/C(=N/NC(=S)Nc1ccccc1C)c1ccccn1 as the compound, how does the growth inhibition read?
Answer: -7% (inactive)

Question: For O=C1/C(=C/c2ccc(Cl)c(Cl)c2)CNC/C1=C\c1ccc(Cl)c(Cl)c1, which growth inhibition is on record?
Answer: 78% (active)

Question: Which growth inhibition does the source give for CC(C)OP(=O)(OC(C)C)C(=NCCO)NNc1ccc([N+](=O)[O-])cc1 here?
Answer: 95% (active)

Question: With CC(C)(CN1CCCCC1)C(=O)CC(SCCS(=O)(=O)O)c1ccccc1 (configuration not stated) as the compound, how does the growth inhibition read?
Answer: 19% (inactive)

Question: With COC1=CCC23C(=O)C=CC(=O)C2(C1)C(=O)c1ccccc1C3=O (configuration not stated) as the compound, how does the growth inhibition read?
Answer: 61% (inactive)

Question: Which growth inhibition does the source give for c1ccc2nc3c(nc2c1)sc1ccccc13 here?
Answer: 51% (inactive)

Question: With O=C1c2ccccc2-c2ccc(N=Cc3ccccc3)cc21 as the compound, how does the growth inhibition read?
Answer: 19% (inactive)

Question: With CNC(=S)N/N=C(/C)CCC/C(C)=N/NC(=S)NC as the compound, how does the growth inhibition read?
Answer: 63% (inactive)

Question: Which growth inhibition does the source give for Nc1ccc(/C=C/c2ccc3cccnc3c2)cc1 here?
Answer: 20% (inactive)

Question: For COc1ccc2c3c1OC(C)C31CC(=O)CCC1CC2 (configuration not stated), which growth inhibition is on record?
Answer: 9% (inactive)

Question: With CCOC(=O)Nc1ccc(C)c(NC(=O)OCC)c1 as the compound, how does the growth inhibition read?
Answer: 20% (inactive)

Question: With CCN(CC)CCNc1ccc2nc(C)n3c4ccc(OC)cc4c(=O)c1c23 as the compound, how does the growth inhibition read?
Answer: 8% (inactive)

Question: For O=C(c1cc(=O)c2ccc(O)cc2o1)c1ccc(Cl)cc1Cl, which growth inhibition is on record?
Answer: 95% (active)

Question: For CCCNC(=O)OCc1c(COC(=O)NCCC)c(-c2ccc(Cl)c(Cl)c2)n2c1CCC2, which growth inhibition is on record?
Answer: 40% (inactive)

Question: For O=C(Cc1ccccc1)NN1C(=O)C(Cl)C1c1cc(Br)cc(Br)c1O (configuration not stated), which growth inhibition is on record?
Answer: 93% (active)

Question: With CCOC(=O)C(Cc1c2ccccc2cc2ccccc12)(NC(C)=O)C(=O)OCC as the compound, how does the growth inhibition read?
Answer: 5% (inactive)

Question: Which growth inhibition does the source give for O=[N+]([O-])/C=C/c1cc2ccc3ccccc3c2[nH]1 here?
Answer: 94% (active)

Question: For O=S1(=O)CCC2=CC(C(F)(F)F)=CC(C(F)(F)F)=CN21, which growth inhibition is on record?
Answer: 94% (active)

Question: Which growth inhibition does the source give for O=C(Cc1ccccc1)NNc1nc(NNC(=O)c2ccncc2)nc(Nc2ccc([N+](=O)[O-])cc2)n1 here?
Answer: 69% (inactive)

Question: Which growth inhibition does the source give for CCCCS/C(=C(/C#N)C(N)=O)c1cc2c([nH]1)CCCC2 here?
Answer: 22% (inactive)

Question: With O=C(O)c1ccccc1C(=O)OC1CCc2ccccc2C1 (configuration not stated) as the compound, how does the growth inhibition read?
Answer: 14% (inactive)

Question: With CCOC(=O)/C(=C\c1cccc(C)c1)C(C)=O as the compound, how does the growth inhibition read?
Answer: 94% (active)

Question: With NC(=S)N/N=C1\c2ccccc2CCC1CCC1(O)CCc2ccccc2C1=O (configuration not stated) as the compound, how does the growth inhibition read?
Answer: 82% (active)

Question: Which growth inhibition does the source give for Cc1cccc2c(Cl)c3cccc(C)c3nc12 here?
Answer: 2% (inactive)

Question: For CC(C)OC(=O)NNc1c(Cl)cc(Cl)cc1Cl, which growth inhibition is on record?
Answer: 8% (inactive)

Question: For Nc1ccc2c(c1)C(=O)c1c(F)cccc1-2, which growth inhibition is on record?
Answer: 10% (inactive)

Question: With N#CSCC1COc2ccccc2O1 (configuration not stated) as the compound, how does the growth inhibition read?
Answer: 73% (active)

Question: Which growth inhibition does the source give for Cc1ccc(S(=O)(=O)NC(=O)C2C(=O)CC3(CCCCC3)CC2=O)cc1 here?
Answer: 68% (inactive)

Question: With CC1=NN(C(=O)c2ccccc2O)C(=O)/C1=C/c1ccco1 as the compound, how does the growth inhibition read?
Answer: 85% (active)

Same assay, conditions: S. cerevisiae sgs1 mutant, at 100.0 µM, stronger effect = higher value

Question: Which growth inhibition does the source give for CC(CN(C)C)C(=O)/C=C/c1ccc(Cl)c(Cl)c1 (configuration not stated) here?
Answer: 98% (active)

Question: With NC(=S)N1N=C2c3ccccc3CC[C@H]2[C@@H]1c1ccc(Cl)cc1 as the compound, how does the growth inhibition read?
Answer: 91% (active)

Question: For C/C(=N/NC(=S)Nc1ccccc1C)c1ccccn1, which growth inhibition is on record?
Answer: -6% (inactive)

Question: Which growth inhibition does the source give for O=C1/C(=C/c2ccc(Cl)c(Cl)c2)CNC/C1=C\c1ccc(Cl)c(Cl)c1 here?
Answer: 94% (active)

Question: For CC(C)OP(=O)(OC(C)C)C(=NCCO)NNc1ccc([N+](=O)[O-])cc1, which growth inhibition is on record?
Answer: 95% (active)

Question: With CC(C)(CN1CCCCC1)C(=O)CC(SCCS(=O)(=O)O)c1ccccc1 (configuration not stated) as the compound, how does the growth inhibition read?
Answer: 22% (inactive)

Question: With COC1=CCC23C(=O)C=CC(=O)C2(C1)C(=O)c1ccccc1C3=O (configuration not stated) as the compound, how does the growth inhibition read?
Answer: 93% (active)

Question: With c1ccc2nc3c(nc2c1)sc1ccccc13 as the compound, how does the growth inhibition read?
Answer: 37% (inactive)

Question: With O=C1c2ccccc2-c2ccc(N=Cc3ccccc3)cc21 as the compound, how does the growth inhibition read?
Answer: 86% (active)

Question: With CNC(=S)N/N=C(/C)CCC/C(C)=N/NC(=S)NC as the compound, how does the growth inhibition read?
Answer: 62% (inactive)

Question: With Nc1ccc(/C=C/c2ccc3cccnc3c2)cc1 as the compound, how does the growth inhibition read?
Answer: 46% (inactive)

Question: With COc1ccc2c3c1OC(C)C31CC(=O)CCC1CC2 (configuration not stated) as the compound, how does the growth inhibition read?
Answer: 9% (inactive)

Question: Which growth inhibition does the source give for CCOC(=O)Nc1ccc(C)c(NC(=O)OCC)c1 here?
Answer: 30% (inactive)

Question: Which growth inhibition does the source give for CCN(CC)CCNc1ccc2nc(C)n3c4ccc(OC)cc4c(=O)c1c23 here?
Answer: 25% (inactive)

Question: For O=C(c1cc(=O)c2ccc(O)cc2o1)c1ccc(Cl)cc1Cl, which growth inhibition is on record?
Answer: 94% (active)

Question: For CCCNC(=O)OCc1c(COC(=O)NCCC)c(-c2ccc(Cl)c(Cl)c2)n2c1CCC2, which growth inhibition is on record?
Answer: 62% (inactive)

Question: Which growth inhibition does the source give for O=C(Cc1ccccc1)NN1C(=O)C(Cl)C1c1cc(Br)cc(Br)c1O (configuration not stated) here?
Answer: 88% (active)

Question: For CCOC(=O)C(Cc1c2ccccc2cc2ccccc12)(NC(C)=O)C(=O)OCC, which growth inhibition is on record?
Answer: 9% (inactive)

Question: Which growth inhibition does the source give for O=[N+]([O-])/C=C/c1cc2ccc3ccccc3c2[nH]1 here?
Answer: 92% (active)

Question: Which growth inhibition does the source give for O=S1(=O)CCC2=CC(C(F)(F)F)=CC(C(F)(F)F)=CN21 here?
Answer: 99% (active)

Question: Which growth inhibition does the source give for O=C(Cc1ccccc1)NNc1nc(NNC(=O)c2ccncc2)nc(Nc2ccc([N+](=O)[O-])cc2)n1 here?
Answer: 64% (inactive)

Question: With CCCCS/C(=C(/C#N)C(N)=O)c1cc2c([nH]1)CCCC2 as the compound, how does the growth inhibition read?
Answer: 72% (active)

Question: Which growth inhibition does the source give for O=C(O)c1ccccc1C(=O)OC1CCc2ccccc2C1 (configuration not stated) here?
Answer: 45% (inactive)

Question: With CCOC(=O)/C(=C\c1cccc(C)c1)C(C)=O as the compound, how does the growth inhibition read?
Answer: 98% (active)

Question: Which growth inhibition does the source give for NC(=S)N/N=C1\c2ccccc2CCC1CCC1(O)CCc2ccccc2C1=O (configuration not stated) here?
Answer: 84% (active)

Question: For Cc1cccc2c(Cl)c3cccc(C)c3nc12, which growth inhibition is on record?
Answer: 2% (inactive)

Question: For CC(C)OC(=O)NNc1c(Cl)cc(Cl)cc1Cl, which growth inhibition is on record?
Answer: 9% (inactive)

Question: Which growth inhibition does the source give for Nc1ccc2c(c1)C(=O)c1c(F)cccc1-2 here?
Answer: 92% (active)

Question: Which growth inhibition does the source give for N#CSCC1COc2ccccc2O1 (configuration not stated) here?
Answer: 97% (active)

Question: Which growth inhibition does the source give for Cc1ccc(S(=O)(=O)NC(=O)C2C(=O)CC3(CCCCC3)CC2=O)cc1 here?
Answer: 79% (active)

Question: Which growth inhibition does the source give for CC1=NN(C(=O)c2ccccc2O)C(=O)/C1=C/c1ccco1 here?
Answer: 92% (active)
